Assay results published in paper PMC5540273 (PLoS ONE, 2017).

Assays:
Details in all cases: concentration: 1 μM, replicates: in singlicate; n = 1
DMPK = system: DMPK
DRAK1 = system: T1, DRAK1
T1 construct: gene STK17A

DRAK2 = system: T2, DRAK2
T2 construct: gene STK17B

DYRK1A = system: DYRK1A
DYRK1B = system: DYRK1B
DYRK2 = system: DYRK2
EGFR = system: EGFR
EIF2AK1 = system: EIF2AK1
EPHA1 = system: EPHA1
EPHA2 = system: EPHA2
EPHA3 = system: EPHA3
EPHA4 = system: EPHA4
EPHA5 = system: EPHA5
EPHA6 = system: EPHA6
EPHA7 = system: EPHA7
EPHA8 = system: EPHA8
EPHB1 = system: EPHB1
EPHB2 = system: EPHB2
EPHB3 = system: EPHB3
EPHB4 = system: EPHB4
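Also: KINOMEscan kinase panel screen.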

Row | SMILES | %Inh (DMPK) | %Inh (DRAK1) | %Inh (DRAK2) | %Inh (DYRK1A) | %Inh (DYRK1B) | %Inh (DYRK2) | %Inh (EGFR) | %Inh (EIF2AK1) | %Inh (EPHA1) | %Inh (EPHA2) | %Inh (EPHA3) | %Inh (EPHA4) | %Inh (EPHA5) | %Inh (EPHA6) | %Inh (EPHA7) | %Inh (EPHA8) | %Inh (EPHB1) | %Inh (EPHB2) | %Inh (EPHB3) | %Inh (EPHB4)
1 | NS(=O)(=O)c1cccc(-c2ccc3nccc(-c4cccc(S(N)(=O)=O)c4)c3c2)c1 [GW867253] | 2% | 0% | 0% | 0% | 0% | 32% | 0% | 0% | 0% | 0% | 11% | 0% | 2% | 0% | 0% | 4% | 0% | 0% | 0% | 0%
2 | COc1ccc(S(=O)(=O)NC2CCN(c3cc(C)nc(Nc4cccc(C#N)c4)n3)CC2)cc1.O=C(O)C(F)(F)F [GSK1653539] | 0% | 0% | 0% | 6% | 39% | 12% | 18% | 0% | 0% | 0% | 7% | 11% | 0% | 0% | 0% | 0% | 7% | 0% | 13% | 16%
3 | Cl.Oc1cccc(Nc2ccnc3cc(-c4ccncc4)ccc23)c1 [GW494601] | 0% | 11% | 0% | 25% | 7% | 43% | 76% | 0% | 98.8% | 84% | 76% | 84% | 95.3% | 88% | 0% | 97% | 96.2% | 70% | 27% | 94.2%
4 | c1ccc(-c2cc(-c3c[nH]nc3-c3ccccn3)ccn2)cc1 [GW576604] | 0% | 11% | 0% | 4% | 0% | 0% | 17% | 0% | 0% | 0% | 15% | 0% | 0% | 0% | 0% | 0% | 20% | 0% | 0% | 7%
5 | O=C(NOCC1CC1)c1ccc(F)c(F)c1Nc1ccc(I)cc1Cl | 0% | 0% | 21% | 0% | 0% | 0% | 0% | 0% | 3% | 0% | 0% | 0% | 1% | 0% | 0% | 0% | 0% | 0% | 0% | 0%
6 | NS(=O)(=O)CCc1cccc(Nc2nccc(-c3c(-c4cccc(NC(=O)c5c(F)cccc5F)c4)nn4ccccc34)n2)c1 [GSK336735] | 11% | 4% | 12% | 20% | 0% | 12% | 100% | 0% | 69% | 71% | 30% | 45% | 0% | 48% | 8% | 60% | 26% | 18% | 0% | 11%
7 | Cc1nnc(-c2ccc(C)c(-c3ccc(C(=O)Nc4ccc(NS(C)(=O)=O)cc4)cc3)c2)o1 [GW702865] | 0% | 0% | 0% | 0% | 1% | 0% | 13% | 0% | 0% | 16% | 8% | 0% | 0% | 0% | 0% | 3% | 6% | 10% | 0% | 5%
8 | Cc1cn2c(=O)cc(N3CCOCC3)nc2n1Cc1cccc(Cl)c1Cl [GSK2334006] | 12% | 0% | 12% | 20% | 36% | 0% | 45% | 2% | 51% | 21% | 0% | 19% | 0% | 10% | 7% | 21% | 16% | 7% | 17% | 19%
9 | [2H]C([2H])(c1cccc(C(F)(F)F)c1C)n1ccn2c(=O)nc(N3CCOCC3)cc12 [GSK2336394] | 0% | 0% | 0% | 16% | 0% | 1% | 28% | 0% | 12% | 8% | 0% | 1% | 0% | 0% | 11% | 19% | 20% | 0% | 7% | 8%
10 | Cc1cccc(Cn2ccn3c(=O)cc(N4CCOCC4)nc23)c1 [GSK2297542] | 3% | 1% | 0% | 24% | 17% | 12% | 22% | 11% | 16% | 15% | 12% | 10% | 0% | 9% | 0% | 19% | 23% | 0% | 13% | 15%
11 | NCC(NC(=O)c1cc(-c2cn[nH]c2)c(-c2ccnc3[nH]ccc23)s1)c1ccccc1.O=C(O)C(F)(F)F.O=C(O)C(F)(F)F (stereo not drawn) [GSK1325775] | 95.8% | 90.6% | 0% | 44% | 35% | 79% | 4% | 0% | 13% | 0% | 31% | 0% | 0% | 0% | 0% | 7% | 13% | 0% | 1% | 0%
12 | COc1ccc(Nc2ncc(C#N)c(Nc3ccccc3C(N)=O)n2)cc1N1CCN(C)CC1.Cl [GSK1558669] | 88% | 99.1% | 83% | 99.8% | 87% | 99.1% | 92.7% | 48% | 92.9% | 80% | 95% | 61% | 35% | 86% | 81% | 29% | 98.6% | 59% | 28% | 76%
13 | O=C(NCCCN1CCOCC1)c1cccc(Nc2nccc(Nc3ccc(Oc4ccccc4)cc3)n2)c1 [GW663929] | 0% | 10% | 8% | 0% | 31% | 16% | 80% | 0% | 0% | 0% | 25% | 3% | 0% | 3% | 0% | 0% | 1% | 0% | 2% | 14%
14 | Cc1nnc(-c2ccc3ncc(-c4ccc(S(C)=O)cc4)n3c2)o1 (stereo not drawn) | 1% | 0% | 7% | 16% | 66% | 6% | 9% | 6% | 0% | 0% | 2% | 8% | 11% | 22% | 1% | 1% | 0% | 18% | 12% | 0%
15 | O=c1cc(N2CCOCC2)nc2n(Cc3cccc4ccccc34)ccn12 [GSK2333389] | 0% | 0% | 0% | 20% | 7% | 21% | 0% | 0% | 8% | 0% | 0% | 14% | 0% | 8% | 5% | 9% | 10% | 0% | 11% | 5%
